Test results: ChEMBL document CHEMBL2218924, “A broad activity screen in support of a chemogenomic map for kinase signalling research and drug discovery” (Biochem J, 2013); call rule not given here

Columns and labels:
[1] = target: Protein kinase C eta type (Homo sapiens) (UniProt P24723); conditions: at 1 µM
[2] = target: Protein kinase C eta type (Homo sapiens) (UniProt P24723); conditions: at 10 µM
[3] = target: Protein kinase C theta type (Homo sapiens) (UniProt Q04759); conditions: at 10 µM
[4] = target: T1, Protein kinase C iota type (Homo sapiens) (UniProt P41743); conditions: at 1 µM
T1 sequence (whole entry): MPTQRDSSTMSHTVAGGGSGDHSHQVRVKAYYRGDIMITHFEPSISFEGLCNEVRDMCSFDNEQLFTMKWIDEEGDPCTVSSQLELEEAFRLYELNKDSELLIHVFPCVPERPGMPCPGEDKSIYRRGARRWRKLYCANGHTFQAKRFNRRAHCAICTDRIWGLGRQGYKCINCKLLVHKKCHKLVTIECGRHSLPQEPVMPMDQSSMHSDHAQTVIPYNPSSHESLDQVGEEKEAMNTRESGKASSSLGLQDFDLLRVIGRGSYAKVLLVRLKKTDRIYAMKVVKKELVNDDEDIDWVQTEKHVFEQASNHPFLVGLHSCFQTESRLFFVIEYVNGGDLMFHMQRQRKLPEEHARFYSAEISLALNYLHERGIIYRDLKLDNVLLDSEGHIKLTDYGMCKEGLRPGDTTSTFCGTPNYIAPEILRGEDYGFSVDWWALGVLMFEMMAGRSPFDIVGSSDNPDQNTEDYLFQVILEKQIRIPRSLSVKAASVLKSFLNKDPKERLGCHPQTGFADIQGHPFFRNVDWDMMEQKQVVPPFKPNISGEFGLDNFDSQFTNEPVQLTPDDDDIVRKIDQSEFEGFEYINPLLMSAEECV

[5] = target: T1, Protein kinase C iota type (Homo sapiens); conditions: at 10 µM
[6] = target: T2, Serine/threonine-protein kinase D1 (Homo sapiens) (UniProt Q15139); conditions: at 1 µM
T2 sequence (whole entry): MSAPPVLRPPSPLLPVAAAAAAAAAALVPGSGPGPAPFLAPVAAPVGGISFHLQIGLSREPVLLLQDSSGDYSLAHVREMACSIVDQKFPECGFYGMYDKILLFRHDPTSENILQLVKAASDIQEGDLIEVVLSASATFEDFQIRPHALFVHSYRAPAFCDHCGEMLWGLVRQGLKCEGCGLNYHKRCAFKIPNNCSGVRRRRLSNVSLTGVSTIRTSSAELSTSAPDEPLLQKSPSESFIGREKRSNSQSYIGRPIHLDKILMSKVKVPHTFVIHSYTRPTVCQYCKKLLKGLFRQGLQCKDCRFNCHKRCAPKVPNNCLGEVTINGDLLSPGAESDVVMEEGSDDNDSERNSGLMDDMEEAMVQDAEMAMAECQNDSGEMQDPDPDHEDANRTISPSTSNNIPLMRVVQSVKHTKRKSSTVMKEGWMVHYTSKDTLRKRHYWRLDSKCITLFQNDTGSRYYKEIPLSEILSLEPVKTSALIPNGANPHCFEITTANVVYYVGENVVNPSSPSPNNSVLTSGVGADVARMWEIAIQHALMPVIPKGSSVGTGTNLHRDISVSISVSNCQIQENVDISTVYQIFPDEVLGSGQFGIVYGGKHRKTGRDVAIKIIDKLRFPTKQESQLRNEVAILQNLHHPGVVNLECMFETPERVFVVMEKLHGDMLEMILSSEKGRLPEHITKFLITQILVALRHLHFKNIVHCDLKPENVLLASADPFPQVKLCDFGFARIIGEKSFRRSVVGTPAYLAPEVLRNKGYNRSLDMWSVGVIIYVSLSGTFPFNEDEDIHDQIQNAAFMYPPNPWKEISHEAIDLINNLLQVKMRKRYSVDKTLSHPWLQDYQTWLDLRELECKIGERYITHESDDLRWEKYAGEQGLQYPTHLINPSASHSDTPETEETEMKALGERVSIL

[7] = target: T2, Serine/threonine-protein kinase D1 (Homo sapiens); conditions: at 10 µM
[8] = target: T3, Serine/threonine-protein kinase D2 (Homo sapiens) (UniProt Q9BZL6); conditions: at 1 µM
T3 sequence (whole entry): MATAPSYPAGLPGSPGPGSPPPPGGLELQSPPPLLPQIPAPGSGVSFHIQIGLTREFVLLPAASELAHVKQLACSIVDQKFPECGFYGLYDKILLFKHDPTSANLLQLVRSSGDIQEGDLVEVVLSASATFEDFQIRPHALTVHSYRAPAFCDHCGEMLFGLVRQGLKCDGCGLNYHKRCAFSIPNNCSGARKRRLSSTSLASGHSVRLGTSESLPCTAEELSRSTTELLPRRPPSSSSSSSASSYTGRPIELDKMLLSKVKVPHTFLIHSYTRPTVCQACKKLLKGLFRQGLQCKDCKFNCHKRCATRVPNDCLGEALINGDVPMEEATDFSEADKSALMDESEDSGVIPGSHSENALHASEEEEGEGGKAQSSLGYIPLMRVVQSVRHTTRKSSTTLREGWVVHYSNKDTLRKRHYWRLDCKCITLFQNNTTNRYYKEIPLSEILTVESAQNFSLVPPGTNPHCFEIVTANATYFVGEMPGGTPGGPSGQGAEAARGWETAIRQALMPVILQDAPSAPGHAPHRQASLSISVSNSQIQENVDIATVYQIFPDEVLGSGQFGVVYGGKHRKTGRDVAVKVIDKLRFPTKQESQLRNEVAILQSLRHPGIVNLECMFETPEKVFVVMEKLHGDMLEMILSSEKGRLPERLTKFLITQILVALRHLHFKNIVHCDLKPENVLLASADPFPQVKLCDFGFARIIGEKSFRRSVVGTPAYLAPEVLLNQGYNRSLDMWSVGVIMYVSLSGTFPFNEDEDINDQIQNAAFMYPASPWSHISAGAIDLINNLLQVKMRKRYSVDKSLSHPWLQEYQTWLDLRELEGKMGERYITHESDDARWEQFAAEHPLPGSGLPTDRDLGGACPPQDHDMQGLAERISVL

[9] = target: T3, Serine/threonine-protein kinase D2 (Homo sapiens); conditions: at 10 µM
[10] = target: T4, cGMP-dependent protein kinase 1 (Homo sapiens) (UniProt Q13976); conditions: at 1 µM
T4 sequence (whole entry): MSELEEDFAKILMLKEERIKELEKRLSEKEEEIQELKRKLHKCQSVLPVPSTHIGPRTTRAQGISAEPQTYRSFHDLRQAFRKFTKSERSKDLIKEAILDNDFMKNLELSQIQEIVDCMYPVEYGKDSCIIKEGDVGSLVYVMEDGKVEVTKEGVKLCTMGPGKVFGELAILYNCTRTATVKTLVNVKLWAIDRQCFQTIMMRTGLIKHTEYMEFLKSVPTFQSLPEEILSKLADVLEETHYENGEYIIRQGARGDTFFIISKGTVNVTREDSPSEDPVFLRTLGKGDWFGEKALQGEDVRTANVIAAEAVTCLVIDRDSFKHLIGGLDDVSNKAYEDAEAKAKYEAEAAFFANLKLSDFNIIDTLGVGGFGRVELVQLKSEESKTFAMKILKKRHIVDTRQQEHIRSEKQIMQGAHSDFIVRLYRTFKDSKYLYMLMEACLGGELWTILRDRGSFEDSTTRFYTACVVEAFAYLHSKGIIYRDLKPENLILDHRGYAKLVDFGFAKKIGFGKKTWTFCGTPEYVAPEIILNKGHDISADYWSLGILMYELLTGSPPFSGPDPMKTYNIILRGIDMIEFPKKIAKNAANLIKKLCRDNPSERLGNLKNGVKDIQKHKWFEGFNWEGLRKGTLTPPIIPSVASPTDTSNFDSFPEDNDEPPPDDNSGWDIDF

[11] = target: T4, cGMP-dependent protein kinase 1 (Homo sapiens); conditions: at 10 µM
[12] = target: T4, cGMP-dependent protein kinase 1 (Homo sapiens); conditions: at 1 µM; remark: listed apart in the source
[13] = target: T4, cGMP-dependent protein kinase 1 (Homo sapiens); conditions: at 10 µM; remark: listed apart in the source
[14] = target: T5, MAP kinase-activated protein kinase 5 (Homo sapiens) (UniProt Q8IW41); conditions: at 1 µM
T5 sequence (whole entry): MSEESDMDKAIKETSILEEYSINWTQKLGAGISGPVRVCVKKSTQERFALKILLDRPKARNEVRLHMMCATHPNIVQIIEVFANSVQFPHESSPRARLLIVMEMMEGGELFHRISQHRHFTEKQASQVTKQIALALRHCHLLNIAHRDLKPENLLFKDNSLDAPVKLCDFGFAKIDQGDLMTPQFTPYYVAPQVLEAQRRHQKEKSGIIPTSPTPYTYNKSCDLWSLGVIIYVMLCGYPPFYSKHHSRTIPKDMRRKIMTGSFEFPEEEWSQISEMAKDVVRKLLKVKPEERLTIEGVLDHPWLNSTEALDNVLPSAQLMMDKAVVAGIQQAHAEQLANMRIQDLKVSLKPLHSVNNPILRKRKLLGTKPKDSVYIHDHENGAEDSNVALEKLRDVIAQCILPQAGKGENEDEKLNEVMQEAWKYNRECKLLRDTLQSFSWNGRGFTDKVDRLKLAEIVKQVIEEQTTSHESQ

[15] = target: T5, MAP kinase-activated protein kinase 5 (Homo sapiens); conditions: at 10 µM
[16] = target: Serine/threonine-protein kinase N2 (Homo sapiens) (UniProt Q16513); conditions: at 1 µM
[17] = target: Serine/threonine-protein kinase N2 (Homo sapiens) (UniProt Q16513); conditions: at 10 µM
[18] = target: Tyrosine-protein kinase FRK (Homo sapiens) (UniProt P42685); conditions: at 1 µM
[19] = target: Tyrosine-protein kinase FRK (Homo sapiens) (UniProt P42685); conditions: at 10 µM
[20] = target: Protein kinase C theta type (Homo sapiens) (UniProt Q04759); conditions: at 1 µM

Protein kinase C theta type (Homo sapiens), sequence (Q04759 whole entry, looked up): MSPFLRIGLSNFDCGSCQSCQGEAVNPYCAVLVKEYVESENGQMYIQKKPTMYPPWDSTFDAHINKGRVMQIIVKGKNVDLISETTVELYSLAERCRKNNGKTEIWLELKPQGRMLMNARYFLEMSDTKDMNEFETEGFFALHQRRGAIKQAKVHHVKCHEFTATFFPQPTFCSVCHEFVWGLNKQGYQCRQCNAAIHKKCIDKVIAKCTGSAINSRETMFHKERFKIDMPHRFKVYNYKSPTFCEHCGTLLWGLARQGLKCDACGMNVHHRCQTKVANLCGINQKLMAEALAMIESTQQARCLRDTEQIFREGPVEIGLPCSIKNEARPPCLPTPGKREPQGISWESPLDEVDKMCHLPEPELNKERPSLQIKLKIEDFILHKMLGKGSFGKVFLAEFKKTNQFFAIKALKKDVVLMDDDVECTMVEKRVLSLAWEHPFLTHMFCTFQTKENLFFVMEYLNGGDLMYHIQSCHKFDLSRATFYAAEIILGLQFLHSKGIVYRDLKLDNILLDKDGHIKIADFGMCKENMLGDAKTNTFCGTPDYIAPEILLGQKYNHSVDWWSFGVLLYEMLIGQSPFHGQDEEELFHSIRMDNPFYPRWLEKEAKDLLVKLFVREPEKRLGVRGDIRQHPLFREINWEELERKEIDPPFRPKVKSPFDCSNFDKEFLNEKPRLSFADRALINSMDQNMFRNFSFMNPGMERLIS
Tyrosine-protein kinase FRK (Homo sapiens), sequence (P42685 whole entry): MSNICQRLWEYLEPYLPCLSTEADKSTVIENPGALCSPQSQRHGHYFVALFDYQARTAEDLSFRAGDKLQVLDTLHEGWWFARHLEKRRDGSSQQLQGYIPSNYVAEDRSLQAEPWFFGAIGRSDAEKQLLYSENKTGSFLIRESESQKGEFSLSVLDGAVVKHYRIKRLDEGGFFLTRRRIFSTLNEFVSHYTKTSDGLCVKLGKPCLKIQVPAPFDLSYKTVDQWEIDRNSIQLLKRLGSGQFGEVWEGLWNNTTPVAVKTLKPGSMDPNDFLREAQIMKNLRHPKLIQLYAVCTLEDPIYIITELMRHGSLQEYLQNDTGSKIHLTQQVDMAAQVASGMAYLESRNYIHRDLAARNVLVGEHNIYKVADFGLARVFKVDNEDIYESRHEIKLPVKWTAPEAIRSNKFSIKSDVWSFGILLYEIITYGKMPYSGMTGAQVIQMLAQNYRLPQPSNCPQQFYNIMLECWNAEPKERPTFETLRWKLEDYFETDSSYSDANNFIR
Serine/threonine-protein kinase N2 (Homo sapiens), sequence (Q16513 whole entry, looked up): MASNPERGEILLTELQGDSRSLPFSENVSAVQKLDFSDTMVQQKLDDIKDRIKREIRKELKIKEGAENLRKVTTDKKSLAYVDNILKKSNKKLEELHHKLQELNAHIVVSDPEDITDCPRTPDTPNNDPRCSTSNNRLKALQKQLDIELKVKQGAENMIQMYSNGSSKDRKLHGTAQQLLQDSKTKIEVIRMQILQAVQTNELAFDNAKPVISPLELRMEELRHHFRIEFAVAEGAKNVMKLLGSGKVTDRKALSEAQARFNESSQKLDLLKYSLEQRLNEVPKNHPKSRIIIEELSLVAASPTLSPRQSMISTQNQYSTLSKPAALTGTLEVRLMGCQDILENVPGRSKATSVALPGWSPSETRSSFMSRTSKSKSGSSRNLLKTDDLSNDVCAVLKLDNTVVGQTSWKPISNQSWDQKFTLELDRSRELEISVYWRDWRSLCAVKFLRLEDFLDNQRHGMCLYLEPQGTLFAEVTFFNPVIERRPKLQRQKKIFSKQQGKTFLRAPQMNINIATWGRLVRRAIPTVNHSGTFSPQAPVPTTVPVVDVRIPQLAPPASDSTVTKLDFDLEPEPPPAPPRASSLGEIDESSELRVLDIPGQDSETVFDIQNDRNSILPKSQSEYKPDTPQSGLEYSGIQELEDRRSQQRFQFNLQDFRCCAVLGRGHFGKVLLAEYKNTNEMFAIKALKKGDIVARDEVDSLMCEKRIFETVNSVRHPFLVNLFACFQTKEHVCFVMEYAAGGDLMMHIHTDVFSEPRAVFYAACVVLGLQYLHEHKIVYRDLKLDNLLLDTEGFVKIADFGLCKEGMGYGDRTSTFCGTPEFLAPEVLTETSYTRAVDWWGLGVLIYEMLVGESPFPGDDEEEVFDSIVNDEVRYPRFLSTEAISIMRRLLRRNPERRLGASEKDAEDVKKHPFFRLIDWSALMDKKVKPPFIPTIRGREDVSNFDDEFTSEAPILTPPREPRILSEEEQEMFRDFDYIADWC
Protein kinase C eta type (Homo sapiens), sequence (P24723 whole entry): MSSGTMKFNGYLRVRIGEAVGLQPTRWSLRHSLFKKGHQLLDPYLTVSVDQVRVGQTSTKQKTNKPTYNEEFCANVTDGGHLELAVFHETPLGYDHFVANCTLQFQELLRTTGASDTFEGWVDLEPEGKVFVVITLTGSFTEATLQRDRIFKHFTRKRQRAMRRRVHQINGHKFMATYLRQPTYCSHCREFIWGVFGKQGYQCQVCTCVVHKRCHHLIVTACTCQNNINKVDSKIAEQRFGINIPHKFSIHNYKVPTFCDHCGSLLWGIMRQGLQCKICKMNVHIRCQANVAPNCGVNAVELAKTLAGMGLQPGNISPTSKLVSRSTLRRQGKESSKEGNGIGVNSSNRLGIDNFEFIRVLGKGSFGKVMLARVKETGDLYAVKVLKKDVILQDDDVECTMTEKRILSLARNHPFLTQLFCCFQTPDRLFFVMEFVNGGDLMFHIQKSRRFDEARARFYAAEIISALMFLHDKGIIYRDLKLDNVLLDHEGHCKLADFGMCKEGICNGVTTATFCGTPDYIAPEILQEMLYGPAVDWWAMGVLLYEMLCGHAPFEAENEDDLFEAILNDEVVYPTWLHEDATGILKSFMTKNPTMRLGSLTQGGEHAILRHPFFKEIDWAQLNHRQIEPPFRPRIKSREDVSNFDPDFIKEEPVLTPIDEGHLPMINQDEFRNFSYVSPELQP

SMILES	residual activity [1] [%]	residual activity [2] [%]	residual activity [3] [%]	residual activity [4]	residual activity [5] [%]	residual activity [6] [%]	residual activity [7] [%]	residual activity [8] [%]	residual activity [9] [%]	residual activity [10] [%]	residual activity [11] [%]	residual activity [12] [%]	residual activity [13] [%]	residual activity [14] [%]	residual activity [15] [%]	residual activity [16] [%]	residual activity [17] [%]	residual activity [18] [%]	residual activity [19] [%]	residual activity [20] [%]
O=C(Nc1cccc(Nc2cc(Nc3cccc(C(F)(F)F)c3)ncn2)c1)C1CC1	117	87	80	97% (inactive)	111	99	88	107	110	117	100	81	88	110	24	93	93	101	73	
CO[C@H]1[C@@H](OC)C[C@H](C)[C@@H](OC)C2=CC(=O)C=C(NC(=O)/C(C)=C/C=C/[C@H](OC)[C@@H](OC(N)=O)/C(C)=C/[C@@H]1C)C2=O	118	83	98	92% (inactive)	71	119	102	102	110	102	105	85	81	107	95	111	96	114	93	100
Cc1cc(Nc2nc(-c3ccccc3)nc3ccccc23)n[nH]1			26	112% (inactive)	107			110	104	82	39	82	27				58	46	8	64
N#CCCc1ccc2c(c1)-c1[nH]c3ccc([N+](=O)[O-])cc3c1CC(=O)N2					67		76							68	43	57	28	54	22	
c1ccc(-c2n[nH]c3c2oc2ccccc23)cc1	91	85	96	90% (inactive)	79		72			99	100	75	93	97	58					98
C[C@@H](N)[C@H]1CC[C@H](C(=O)Nc2ccncc2)CC1	26	5	17	101% (inactive)	93	100			112	77	31	73	30	112	102	16	4	98	97	63
CO[C@@H]1[C@H](N(C)C(=O)c2ccccc2)C[C@H]2O[C@]1(C)n1c3ccccc3c3c4c(c5c6ccccc6n2c5c31)C(=O)NC4	84	29	11	79% (inactive)	85	85		101	92	8	4	4	3	102	57	2	1	33	23	15
O=[N+]([O-])c1ccc(-c2nc(-c3ccc(F)cc3)c(-c3ccncc3)[nH]2)cc1	95	68	68	110% (inactive)	109	64	52	100	94	98	103	105	92	112	107	119	93	57	60	91
